In the supplement of paper PMC10849652:
About 8,800 targets were measured; listed, in parts, are those with a hit and a random draw of the rest. About 0.5% of all pairs of compound and target were hits.

Key:
Assay in all cases: log2 fold change, soluble protein after heating vs DMSO (PISA); higher = thermal stabilisation; K562 lysate, 10 uM; active = over 0.2 and 3.5 SD of the protein, either way, in both replicates (recomputed)
[1] = compound: CN1CC[C@H](c2c(O)cc(O)c3c(=O)cc(-c4ccccc4Cl)oc23)[C@H](O)C1 [alvocidib]
Outline: (§1)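 To prepare the extract, K562 pellets were dounce-homogenised in PBS pH 7.4 with 1 mM MgCl2, giving crude material at 1 mg/mL protein. This was treated with 10 μM compound for 30 min, then heated in aliquots for 3 min over 48°C-58°C before pooling and addition of NP-40 to 0.5% at 4°C. Centrifugation at 21,000xg for 90 min left soluble protein in the supernatant, which TMTpro 16plex LC-MS/MS quantified with equalised channel sums. Results are log-two fold changes in thermal stability compared with solvent controls, from duplicates.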

[2] = compound: CN1CCc2c(c3ccccc3n2Cc2ccc(C(=O)NO)cc2)C1 [Tubastatin A]
Outline: as §1

[3] = compound: CNC(=O)C1=CC=CC=C1NC2=NC(=NC=C2Cl)NC3=C(C=C(C=C3)N4CCOCC4)OC
Outline: as §1

[4] = compound: CNC(=O)c1ccc(Nc2ncc(C(F)(F)F)c(NCc3nccnc3N(C)S(C)(=O)=O)n2)cc1 [defactinib]
Outline: as §1

[5] = compound: CNc1nc(-c2ccc3c(N)n[nH]c3c2)cc(N2C[C@@H](C(=O)NC3CCCCC3)CC[C@H]2C)n1
Outline: as §1

[6] = compound: COC(=O)N[C@@H](C)CNc1nccc(-c2cn(C(C)C)nc2-c2cc(Cl)cc(NS(C)(=O)=O)c2F)n1 [encorafenib]
Outline: as §1

[7] = compound: COC(=O)[C@H](CCSC)NC(=O)C1=C(C=C(C=C1)NC[C@H](CS)N)C2=CC=CC=C2
Outline: as §1

[8] = compound: COc1cc(Nc2ncc3c(n2)-c2ccc(Cl)cc2C(c2c(F)cccc2OC)=NC3)ccc1C(=O)O [alisertib]
Outline: as §1

[9] = compound: COc1cc2nc(-c3cc(F)ccc3O)nc(N[C@@H]3CNC[C@H]3C(C)(C)O)c2cc1OC
Outline: as §1

[10] = compound: COc1cc2ncnc(Nc3ccc(F)c(Cl)c3)c2cc1OCCCN1CCOCC1 [gefitinib]
Outline: as §1

[11] = compound: CS(=O)(=O)CCNCc1ccc(-c2ccc3ncnc(Nc4ccc(OCc5cccc(F)c5)c(Cl)c4)c3c2)o1 [lapatinib]
Outline: as §1

[12] = compound: CS(=O)(=O)N1CCN(Cc2cc3nc(-c4cccc5[nH]ncc45)nc(N4CCOCC4)c3s2)CC1 [pictilisib]
Outline: as §1

[13] = compound: C[C@@H](Oc1cc(-c2cnn(C3CCNCC3)c2)cnc1N)c1c(Cl)ccc(F)c1Cl [crizotinib]
Outline: as §1

[14] = compound: C[C@H](C1=CC=C(C=C1)C(=O)NC2=C3C=CNC3=NC=C2)N
Outline: as §1

[15] = compound: C[C@H](Nc1ncnc2nc[nH]c12)c1cc2cccc(Cl)c2c(=O)n1-c1ccccc1 [duvelisib]
Outline: as §1

[16] = compound: Cc1cc(Nc2cc(CN3CCOCC3)c3nc(C)c(Cc4ccc(Cl)cc4F)n3n2)n[nH]1 [gandotinib]
Outline: as §1

[17] = compound: Cc1cc(Nc2cc(N3CCN(C)CC3)nc(Sc3ccc(NC(=O)C4CC4)cc3)n2)n[nH]1 [tozasertib]
Outline: as §1

[18] = compound: Cc1ccc(-n2nc(C(C)(C)C)cc2NC(=O)Nc2ccc(OCCN3CCOCC3)c3ccccc23)cc1 [doramapimod]
Outline: as §1

[19] = compound: Cc1ccc(NC(=O)c2ccc(CN3CC[C@H](N(C)C)C3)c(C(F)(F)F)c2)cc1Nc1nccc(-c2cncnc2)n1 [bafetinib]
Outline: as §1

[20] = compound: Cc1cccc(CC(=O)N2CCc3c2ccc(-c2cn(C)c4ncnc(N)c24)c3F)n1
Outline: as §1

Measured: log2 fold change

KCTD20 (UniProt Q7Z5Y7)
inactive: [1] 0.05 | [2] -0.174 | [3] 0.01 | [4] -0.041 | [5] -0.025 | [6] -0.165 | [7] -0.058 | [8] -0.089 | [9] -0.095 | [10] 0.035 | [11] -0.064 | [12] 0.039 | [13] -0.077 | [14] 0.006 | [15] -0.082 | [16] 0.006 | [17] -0.119 | [18] -0.01 | [19] 0.007 | [20] -0.005

GMDS (UniProt O60547)
Chain of UniProt O60547 (O60547 whole entry, looked up): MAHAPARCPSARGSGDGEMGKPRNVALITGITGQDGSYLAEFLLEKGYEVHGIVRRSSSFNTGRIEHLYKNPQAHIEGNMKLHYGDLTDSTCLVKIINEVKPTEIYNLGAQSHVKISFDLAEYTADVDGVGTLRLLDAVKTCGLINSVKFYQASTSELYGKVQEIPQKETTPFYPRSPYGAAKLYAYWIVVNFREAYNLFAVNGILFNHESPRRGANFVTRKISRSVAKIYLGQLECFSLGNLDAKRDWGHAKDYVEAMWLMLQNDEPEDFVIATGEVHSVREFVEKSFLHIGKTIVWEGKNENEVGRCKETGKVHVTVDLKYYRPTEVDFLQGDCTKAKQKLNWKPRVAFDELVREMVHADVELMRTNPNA
inactive: [1] 0.036 | [2] -0.057 | [3] -0.017 | [4] 0.042 | [5] 0.003 | [6] -0.059 | [7] 0.123 | [8] 0.016 | [9] 0.023 | [10] -0.012 | [11] -0.019 | [12] -0.035 | [13] -0.01 | [14] 0.004 | [15] 0.012 | [16] -0.013 | [17] -0.016 | [18] 0.018 | [19] 0.001 | [20] -0.021

KDM6A (UniProt O15550)
Chain of UniProt O15550 (O15550 whole entry, looked up): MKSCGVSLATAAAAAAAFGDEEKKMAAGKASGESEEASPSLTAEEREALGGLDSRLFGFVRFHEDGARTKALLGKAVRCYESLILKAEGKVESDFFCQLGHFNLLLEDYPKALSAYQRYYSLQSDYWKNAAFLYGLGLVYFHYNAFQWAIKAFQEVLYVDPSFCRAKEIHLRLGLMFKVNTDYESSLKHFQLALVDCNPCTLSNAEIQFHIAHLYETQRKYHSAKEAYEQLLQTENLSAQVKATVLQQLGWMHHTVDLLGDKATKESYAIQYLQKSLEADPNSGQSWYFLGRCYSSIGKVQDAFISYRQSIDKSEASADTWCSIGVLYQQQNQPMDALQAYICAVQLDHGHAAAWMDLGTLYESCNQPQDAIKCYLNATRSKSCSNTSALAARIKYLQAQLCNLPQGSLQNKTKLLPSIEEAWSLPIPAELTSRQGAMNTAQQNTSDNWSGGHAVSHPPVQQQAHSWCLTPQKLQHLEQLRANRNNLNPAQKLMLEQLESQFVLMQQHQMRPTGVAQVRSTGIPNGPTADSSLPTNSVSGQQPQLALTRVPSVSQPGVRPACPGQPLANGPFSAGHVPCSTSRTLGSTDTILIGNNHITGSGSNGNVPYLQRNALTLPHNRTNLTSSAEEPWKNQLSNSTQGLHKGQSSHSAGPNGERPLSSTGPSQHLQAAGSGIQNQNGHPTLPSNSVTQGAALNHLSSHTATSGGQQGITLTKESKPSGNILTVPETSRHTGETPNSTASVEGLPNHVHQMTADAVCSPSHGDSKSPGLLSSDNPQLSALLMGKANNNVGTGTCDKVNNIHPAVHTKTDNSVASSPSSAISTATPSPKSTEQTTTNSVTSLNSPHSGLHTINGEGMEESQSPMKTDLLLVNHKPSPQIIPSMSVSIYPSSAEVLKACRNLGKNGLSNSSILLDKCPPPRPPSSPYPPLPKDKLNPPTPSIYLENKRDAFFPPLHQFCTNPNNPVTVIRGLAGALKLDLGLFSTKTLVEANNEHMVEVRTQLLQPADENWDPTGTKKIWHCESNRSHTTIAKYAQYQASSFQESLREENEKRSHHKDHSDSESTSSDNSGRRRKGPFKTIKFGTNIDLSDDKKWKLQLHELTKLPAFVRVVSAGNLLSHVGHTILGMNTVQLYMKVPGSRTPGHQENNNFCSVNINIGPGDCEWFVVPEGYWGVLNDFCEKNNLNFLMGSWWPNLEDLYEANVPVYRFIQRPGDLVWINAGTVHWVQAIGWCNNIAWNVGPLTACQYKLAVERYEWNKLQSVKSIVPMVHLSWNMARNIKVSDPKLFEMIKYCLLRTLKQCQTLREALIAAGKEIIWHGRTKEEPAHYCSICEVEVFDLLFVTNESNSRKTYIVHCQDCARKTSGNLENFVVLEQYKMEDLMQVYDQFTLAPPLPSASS
inactive: [1] -0.057 | [2] -0.057 | [3] 0.041 | [4] -0.048 | [5] 0.006 | [6] 0.054 | [7] 0.018 | [8] -0.025 | [9] -0.005 | [10] -0.011 | [11] 0.033 | [12] 0.046 | [13] 0.003 | [14] -0.028 | [15] 0.032 | [16] 0.009 | [17] 0.01 | [18] 0.022 | [19] 0.002 | [20] 0.013

HNRNPM (UniProt P52272)
Chain of UniProt P52272 (P52272 whole entry, looked up): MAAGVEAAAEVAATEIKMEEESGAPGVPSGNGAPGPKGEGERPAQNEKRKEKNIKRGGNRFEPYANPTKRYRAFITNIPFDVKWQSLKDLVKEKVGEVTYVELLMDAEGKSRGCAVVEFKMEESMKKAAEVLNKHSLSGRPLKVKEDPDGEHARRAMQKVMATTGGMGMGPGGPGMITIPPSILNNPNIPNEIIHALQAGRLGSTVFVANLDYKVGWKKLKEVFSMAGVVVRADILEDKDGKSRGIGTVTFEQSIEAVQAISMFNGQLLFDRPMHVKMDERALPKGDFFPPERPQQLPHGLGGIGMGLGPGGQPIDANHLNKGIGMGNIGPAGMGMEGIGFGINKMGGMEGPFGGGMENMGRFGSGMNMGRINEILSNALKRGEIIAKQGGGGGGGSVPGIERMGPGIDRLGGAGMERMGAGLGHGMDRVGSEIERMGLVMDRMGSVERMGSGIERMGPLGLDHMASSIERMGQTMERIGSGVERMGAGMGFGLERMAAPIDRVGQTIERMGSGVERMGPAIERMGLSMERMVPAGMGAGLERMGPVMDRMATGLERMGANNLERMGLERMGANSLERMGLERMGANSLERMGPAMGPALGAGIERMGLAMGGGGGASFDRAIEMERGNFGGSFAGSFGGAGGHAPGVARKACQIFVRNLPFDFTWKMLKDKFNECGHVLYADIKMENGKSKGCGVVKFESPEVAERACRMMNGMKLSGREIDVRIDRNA
inactive: [1] -0.01 | [2] -0.096 | [3] 0.022 | [4] 0.045 | [5] -0.067 | [6] 0.166 | [7] -0.035 | [8] 0.069 | [9] 0.037 | [10] 0.012 | [11] -0.001 | [12] 0.063 | [13] 0.025 | [14] -0.011 | [15] -0.022 | [16] 0.02 | [17] -0.019 | [18] -0.113 | [19] -0.029 | [20] 0.053

HDLBP, A0A024R4E5
inactive: [1] -0.004 | [2] -0.082 | [3] 0.01 | [4] 0.001 | [5] 0.004 | [6] 0.028 | [7] 0.073 | [8] -0.005 | [9] 0.003 | [10] 0.003 | [11] 0.005 | [12] -0.017 | [13] -0.028 | [14] 0.002 | [15] -0.003 | [16] -0.03 | [17] 0.006 | [18] 0.018 | [19] -0.049 | [20] 0.013

HNRNPUL1 (UniProt Q9BUJ2)
inactive: [1] 0.006 | [2] 0.01 | [3] -0.011 | [4] 0.002 | [5] -0.027 | [6] 0.003 | [7] -0.003 | [8] -0.012 | [9] 0.007 | [10] -0.015 | [11] -0.008 | [12] -0.05 | [13] 0.043 | [14] 0.005 | [15] 0.01 | [16] -0.013 | [17] 0.012 | [18] -0.107 | [19] 0.051 | [20] -0.023

GRB10 (UniProt Q13322)
Chain of UniProt Q13322 (Q13322 whole entry, looked up): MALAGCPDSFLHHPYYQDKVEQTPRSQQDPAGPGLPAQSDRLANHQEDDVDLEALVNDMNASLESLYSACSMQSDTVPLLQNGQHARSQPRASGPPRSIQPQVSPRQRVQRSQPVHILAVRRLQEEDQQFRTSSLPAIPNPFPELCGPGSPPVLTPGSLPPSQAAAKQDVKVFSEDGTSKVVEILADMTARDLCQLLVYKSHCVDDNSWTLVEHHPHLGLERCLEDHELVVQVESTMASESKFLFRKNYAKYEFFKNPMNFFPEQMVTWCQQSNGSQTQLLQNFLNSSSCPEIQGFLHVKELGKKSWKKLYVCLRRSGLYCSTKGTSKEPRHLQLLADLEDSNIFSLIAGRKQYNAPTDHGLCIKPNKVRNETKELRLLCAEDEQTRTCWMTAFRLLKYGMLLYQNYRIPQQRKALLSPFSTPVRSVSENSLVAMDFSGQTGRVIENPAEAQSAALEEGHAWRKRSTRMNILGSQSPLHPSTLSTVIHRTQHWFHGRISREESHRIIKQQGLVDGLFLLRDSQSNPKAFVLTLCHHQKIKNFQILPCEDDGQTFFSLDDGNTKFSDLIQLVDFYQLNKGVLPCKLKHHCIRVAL
inactive: [1] -0.061 | [2] -0.226 | [3] 0.015 | [4] 0.003 | [5] 0.02 | [6] 0.065 | [7] 0.01 | [8] 0 | [9] -0.02 | [10] -0.043 | [11] -0.029 | [12] -0.034 | [13] -0.028 | [14] -0.125 | [15] 0.029 | [16] 0.016 | [17] -0.06 | [18] 0.021 | [19] -0.049 | [20] 0.099

IFNGR1 (UniProt P15260)
Chain of UniProt P15260 (P15260 whole entry, looked up): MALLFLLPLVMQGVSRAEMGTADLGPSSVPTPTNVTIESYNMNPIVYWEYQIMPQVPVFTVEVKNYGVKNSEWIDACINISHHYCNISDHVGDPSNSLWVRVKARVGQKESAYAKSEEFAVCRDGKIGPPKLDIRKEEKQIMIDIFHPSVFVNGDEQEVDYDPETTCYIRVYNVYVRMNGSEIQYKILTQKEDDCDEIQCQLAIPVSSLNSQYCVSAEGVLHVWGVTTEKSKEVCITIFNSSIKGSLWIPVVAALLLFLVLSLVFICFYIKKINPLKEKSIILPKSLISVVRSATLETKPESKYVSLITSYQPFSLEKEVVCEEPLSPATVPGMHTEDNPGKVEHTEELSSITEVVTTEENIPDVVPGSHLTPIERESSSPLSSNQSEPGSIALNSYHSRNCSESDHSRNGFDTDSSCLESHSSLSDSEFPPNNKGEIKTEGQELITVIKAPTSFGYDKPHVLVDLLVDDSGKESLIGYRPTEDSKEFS
inactive: [1] -0.348 | [2] 0.157 | [3] -0.022 | [4] -0.164 | [5] 0.272 | [6] -0.018 | [7] -0.002 | [8] 0.138 | [9] 0.106 | [10] -0.036 | [11] -0.076 | [12] 0.153 | [13] -0.008 | [14] -0.497 | [15] 0.196 | [16] 0.263 | [17] -0.001 | [18] -0.034 | [19] -0.144 | [20] 0.378

ISCA1 isoform 2 (UniProt Q9BUE6)
Chain of UniProt Q9BUE6 (Q9BUE6 whole entry, looked up): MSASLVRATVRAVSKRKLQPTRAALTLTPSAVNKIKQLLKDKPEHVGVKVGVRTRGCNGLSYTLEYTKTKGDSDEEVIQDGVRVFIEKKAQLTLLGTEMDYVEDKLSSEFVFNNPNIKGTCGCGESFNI
active: [14] 0.343
inactive: [1] 0.103 | [2] 0.023 | [3] 0.037 | [4] 0.092 | [5] 0.071 | [6] -0.034 | [7] -0.003 | [8] -0.286 | [9] 0.075 | [10] -0.025 | [11] 0.054 | [12] -0.08 | [13] -0.011 | [15] 0.012 | [16] -0.132 | [17] -0.004 | [18] 0.011 | [19] 0.067 | [20] -0.223

ILKAP (UniProt Q9H0C8)
Chain of UniProt Q9H0C8 (Q9H0C8 whole entry, looked up): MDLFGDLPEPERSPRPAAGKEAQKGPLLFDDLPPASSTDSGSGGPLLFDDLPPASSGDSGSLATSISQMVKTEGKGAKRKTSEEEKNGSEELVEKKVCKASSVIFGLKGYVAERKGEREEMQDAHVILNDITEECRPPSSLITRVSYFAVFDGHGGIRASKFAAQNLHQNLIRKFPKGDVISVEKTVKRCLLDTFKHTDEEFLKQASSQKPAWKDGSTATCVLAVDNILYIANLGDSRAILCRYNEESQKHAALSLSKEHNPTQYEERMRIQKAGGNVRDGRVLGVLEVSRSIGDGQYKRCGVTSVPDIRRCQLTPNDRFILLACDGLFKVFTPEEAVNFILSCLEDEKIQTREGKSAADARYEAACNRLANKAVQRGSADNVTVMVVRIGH
inactive: [1] 0.056 | [2] -0.067 | [3] 0 | [4] 0.03 | [5] -0.028 | [6] -0.002 | [7] 0.017 | [8] 0.067 | [9] -0.006 | [10] 0.005 | [11] 0.04 | [12] 0.049 | [13] 0.026 | [14] 0.022 | [15] 0.007 | [16] -0.052 | [17] 0.031 | [18] 0.029 | [19] 0.001 | [20] -0.021

GTF2I (UniProt P78347)
inactive: [1] 0.05 | [2] -0.096 | [3] 0.012 | [4] 0.018 | [5] -0.035 | [6] 0.015 | [7] 0.14 | [8] 0.011 | [9] 0.004 | [10] -0.01 | [11] -0.005 | [12] -0.011 | [13] -0.039 | [14] -0.01 | [15] 0.016 | [16] -0.086 | [17] -0.004 | [18] 0.018 | [19] -0.066 | [20] 0.027

HLCS (UniProt P50747)
Chain of UniProt P50747 (P50747 whole entry, looked up): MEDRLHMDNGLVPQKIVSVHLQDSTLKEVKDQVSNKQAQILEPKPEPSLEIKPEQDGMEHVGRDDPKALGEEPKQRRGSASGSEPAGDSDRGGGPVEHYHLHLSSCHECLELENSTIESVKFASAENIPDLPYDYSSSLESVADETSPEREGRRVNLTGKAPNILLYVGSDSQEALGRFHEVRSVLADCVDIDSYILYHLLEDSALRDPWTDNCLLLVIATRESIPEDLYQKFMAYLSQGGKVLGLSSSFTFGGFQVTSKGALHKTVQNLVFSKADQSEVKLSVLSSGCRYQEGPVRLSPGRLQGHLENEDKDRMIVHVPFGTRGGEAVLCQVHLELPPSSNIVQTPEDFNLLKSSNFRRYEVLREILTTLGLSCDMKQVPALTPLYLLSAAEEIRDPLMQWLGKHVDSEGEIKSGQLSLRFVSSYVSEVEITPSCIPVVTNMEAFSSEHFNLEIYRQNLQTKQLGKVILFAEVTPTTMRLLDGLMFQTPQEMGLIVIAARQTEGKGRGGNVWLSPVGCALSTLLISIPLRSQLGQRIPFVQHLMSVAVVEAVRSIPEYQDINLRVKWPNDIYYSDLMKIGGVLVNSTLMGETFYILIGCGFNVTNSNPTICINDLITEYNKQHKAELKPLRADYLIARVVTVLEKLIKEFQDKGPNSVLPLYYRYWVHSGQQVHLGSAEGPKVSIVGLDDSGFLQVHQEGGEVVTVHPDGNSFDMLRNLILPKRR
inactive: [1] -0.015 | [2] 0.036 | [3] 0.018 | [4] 0.017 | [5] 0.025 | [6] 0.003 | [7] 0.053 | [8] -0.01 | [9] 0.038 | [10] 0.013 | [11] -0.026 | [12] -0.022 | [13] -0.009 | [14] 0.199 | [15] 0.016 | [16] -0.002 | [17] 0.006 | [18] 0.026 | [19] -0.045 | [20] -0.007
